# Reference: PubChem BioAssay (NCATS)
# Several values for one entry are separate records, joined by “and”; a condition that tells them apart may be missing. Identical values can stand only once. Results filed as inconclusive are left out. Where a call stands in place of a potency, no number is given. Activity calls are given as the source filed them. Unless noted, the call rests on the fitted dose curve; in most records, active means well fitted curve in the direction sought with a large enough effect; inconclusive means small, poorly fitted or top-dose-only effect, or another doubt; inactive means no such curve, though single readings can be large; an effect the other way counts as inactive or inconclusive.
# Legend:
# astro = control astrocytes; test: Drug repurposing screens with cells derived from glioblastoma tumor samples (AID 1345199); settings: viability, ATP luminescence, 48 h; series mostly up to 45.9 µM; further: nearly all actives have a fitted effect of over 40% in size; further: potency means the concentration at half of the fitted maximal effect
# Method in brief: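 Primary testing used CD133+ neurospheres from four GBM patients, seven concentrations, 48 h exposure and ATP-based viability; confirmation added three slower-growing patient lines.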
# [1] = molecular target: Nuclear receptor subfamily 1 group I member 2 (Rattus norvegicus) (UniProt Q9R1A7); test: qHTS assay for small molecule activators of the rat pregnane X receptor (rPXR) signaling pathway (AID 651751; call rule not given here); settings: rPXR reporter cells, luciferase (One-Glo), 24 h
# Chain of Nuclear receptor subfamily 1 group I member 2 (Rattus norvegicus) (Q9R1A7 whole entry, looked up): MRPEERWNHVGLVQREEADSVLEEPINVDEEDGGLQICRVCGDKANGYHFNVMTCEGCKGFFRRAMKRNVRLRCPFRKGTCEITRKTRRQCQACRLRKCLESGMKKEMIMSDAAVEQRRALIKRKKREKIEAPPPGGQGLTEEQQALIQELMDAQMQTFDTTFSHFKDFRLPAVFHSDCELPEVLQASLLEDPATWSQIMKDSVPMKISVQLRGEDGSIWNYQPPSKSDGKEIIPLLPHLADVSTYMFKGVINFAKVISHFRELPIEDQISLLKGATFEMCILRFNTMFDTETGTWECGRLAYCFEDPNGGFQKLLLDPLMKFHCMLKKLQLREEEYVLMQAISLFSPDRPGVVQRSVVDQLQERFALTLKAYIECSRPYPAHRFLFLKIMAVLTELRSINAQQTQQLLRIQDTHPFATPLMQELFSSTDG
# [2] = qHTS assay for small molecule activators of the human pregnane X receptor (PXR) signaling pathway (AID 720659; call rule not given here)
# [3] = qHTS assay to identify inhibitors of the type 1 interferon - major histocompatibility complex class I in skeletal muscle: Counter screen cell viability and HiBit confirmation (AID 1347412); settings: iHSKM muscle cells + IFN-b, HiBiT or CellTiter-Glo, 24 h; Potency: HiBiT; Viability, at 45.9 µM (top of the series); further: nearly all actives have a fitted effect of over 60% in size; further: potency means the concentration at half of the fitted maximal effect
# Method in brief: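 Luminescence read-out: Nano-Glo HiBiT lytic signal from C-terminally HiBiT-tagged HLA-B in CRISPR-edited human myoblasts, plus CellTiter Glo ATP as viability counter screen. IFN-beta 4.0 ng/ml; 24 hrs treatment at 37 C, 5% CO2.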
compound,measurement,setting,value
O=C(O)c1ccc2[nH]cc(CCCCN3CC=C(c4ccccc4)CC3)c2c1,Potency,astro,inactive
Cc1ccc(S(=O)(=O)N[C@@H](CCCCN)C(=O)CCl)cc1,Potency,astro,inactive
CN1CCN(C(=O)O[C@H]2c3nccnc3C(=O)N2c2ccc(Cl)cn2)CC1,Potency,astro,inactive
O=P1(NCCCl)OCCCN1CCCl (stereo unspecified),Potency,astro,inactive
O=c1[nH]c2ccccc2n1CCCN1CCC(n2c(=O)[nH]c3cc(Cl)ccc32)CC1,Potency,astro,inactive
CC[N+]1(C)CCCC(OC(=O)C(O)(c2ccccc2)c2ccccc2)C1 (stereo unspecified),Potency,astro,inactive
CCN(CC)CCOC(=O)C(O)(c1ccccc1)c1ccccc1,Potency,astro,inactive
COc1ccc(C(=O)c2c(C)n(CCN3CCOCC3)c3ccccc23)cc1,Potency,astro,inactive
CCC(C(N)=O)N1CCCC1=O (stereo unspecified),Potency,astro,inactive
NCCc1cc(O)c(O)cc1O,Potency,astro,inactive
CC(C)CC(N(C)C)C1(c2ccc(Cl)cc2)CCC1 (stereo unspecified),Potency,astro,inactive
Cc1ncc(CNC(=O)N(CCCl)N=O)c(N)n1,Potency,astro,inactive
COc1ccccc1N1CCNCC1,Potency,astro,inactive
O=C1NCN(c2ccccc2)C12CCN(CC1COc3ccccc3O1)CC2 (stereo unspecified),Potency,astro,inactive
Cc1cccc(C)c1NC(=O)CN1CCCC1=O,Potency,astro,inactive
N[C@@H](Cc1ccc(Oc2cc(I)c(O)c(I)c2)c(I)c1)C(=O)O,Potency,astro,inactive
C#CCOC(C(=O)OCCN(C)C)(c1ccccc1)c1ccccc1,Potency,astro,inactive
CCC(COC(=O)c1cc(OC)c(OC)c(OC)c1)(c1ccccc1)N(C)C (stereo unspecified),Potency,astro,inactive
CN(C)CCc1ccc(O)cc1,Potency,astro,inactive
Cn1c(CCCC(=O)O)nc2cc(N(CCCl)CCCl)ccc21,Potency,astro,inactive
C=CCN1CC[C@]23c4c5ccc(O)c4O[C@H]2C(=O)CC[C@@]3(O)[C@H]1C5,Potency,astro,inactive
Clc1ccc(CCC(Cn2ccnc2)Sc2c(Cl)cccc2Cl)cc1 (stereo unspecified),Potency,astro,inactive
CN1C[C@H](CNC(=O)OCc2ccccc2)C[C@@H]2c3cccc4c3c(cn4C)C[C@H]21,Potency,astro,inactive
CC(C)=CC1C(C(=O)OCc2cccc(Oc3ccccc3)c2)C1(C)C (stereo unspecified),Potency,astro,inactive
CC(=O)Nc1cc([As](=O)(O)O)ccc1O,Potency,astro,inactive
N[C@@H]1C[C@H]1c1ccccc1,Potency,astro,inactive
COc1ccc(C(CN(C)C)C2(O)CCCCC2)cc1 (stereo unspecified),Potency,astro,inactive
CC(C)(C)NCC(O)c1cc(Cl)c(N)c(Cl)c1 (stereo unspecified),Potency,astro,inactive
Cc1cccc(C)c1NC1=NCCCS1,Potency,astro,inactive
CCC(=O)C(CC(C)N(C)C)(c1ccccc1)c1ccccc1 (stereo unspecified),Potency,astro,inactive
COc1ccc(Cc2nccc3cc(OC)c(OC)cc23)cc1OC,Potency,astro,10 µM (active)
O=c1oc2ccccc2c(O)c1C(CC(O)c1ccc(-c2ccc(Br)cc2)cc1)c1ccccc1 (stereo unspecified),max response,[1],-13.3% (inactive)
same,outcome,[2],inactive
Oc1cc(Cl)ccc1Oc1ccc(Cl)cc1Cl,Potency,astro,28.2 µM (active)
same,max response,[1],-4.24% (inactive)
same,outcome,[2],inactive
CC(=O)[C@H]1CC[C@H]2[C@@H]3CC[C@H]4C[C@](C)(O)CC[C@]4(C)[C@H]3CC[C@]12C,Potency,astro,inactive
c1ccc2c(c1)Nc1ccccc1S2,Potency,astro,inactive
same,max response,[1],0.0251% (inactive) and 2.69% (inactive)
CCCC(C)(COC(N)=O)COC(=O)NC(C)C (stereo unspecified),Potency,astro,inactive
same,max response,[1],6.19% (inactive) and 1.57% (inactive)
OCCOc1ccccc1,Potency,astro,inactive
same,outcome,[2],inactive
FC(F)(F)c1cccc(C2=CCN(CCc3ccc4ccccc4c3)CC2)c1,Potency,astro,inactive
Oc1cccc2cccnc12,outcome,[2],inactive
CC(C)(C)CC(C)(C)c1ccc(O)cc1,max response,[1],-11.1% (inactive)
NCC(O)c1ccc(O)cc1 (stereo unspecified),Potency,astro,inactive
same,max response,[1],2.53% (inactive)
same,outcome,[2],inactive
C[C@]12C/C(=C/O)C(=O)C[C@@H]1CC[C@@H]1[C@@H]2CC[C@@]2(C)[C@H]1CC[C@]2(C)O,Potency,astro,inactive
same,max response,[1],-5.34% (inactive) and -0.621% (inactive)
same,outcome,[2],inactive
C[C@H]1O[C@@H](O[C@H]2[C@@H](O)C[C@H](O[C@H]3[C@@H](O)C[C@H](O[C@H]4CC[C@@]5(C)[C@H](CC[C@@H]6[C@@H]5CC[C@]5(C)[C@@H](C7=CC(=O)OC7)CC[C@]65O)C4)O[C@@H]3C)O[C@@H]2C)C[C@H](O)[C@@H]1O,Potency,astro,0.1 µM (active)
same,Potency,[3],49.7 nM (active)
same,max response,[1],-1.87% (inactive)
same,outcome,[2],inactive
Oc1ccccc1-c1ccccc1,Potency,astro,inactive
same,max response,[1],-0.588% (inactive) [middle of 4 runs]
Cc1cc(SCc2sc(-c3ccc(C(F)(F)F)c(F)c3)nc2C)ccc1OCC(=O)O,max response,[1],13% (inactive)
CCOP(=S)(OCC)Oc1cc(C)nc(C(C)C)n1,Potency,astro,inactive
same,max response,[1],3.69% (inactive) and 1.39% (inactive)
N[C@@H](Cc1ccc(N(CCCl)CCCl)cc1)C(=O)O,max response,[1],1.48% (inactive) and 0.994% (inactive)
CC1NCCOC1c1ccccc1 (stereo unspecified),Potency,astro,inactive
O=[N+]([O-])c1cc([As](=O)(O)O)ccc1O,Potency,astro,inactive
C[C@@H]1O[C@@H](O[C@H]2C[C@@H](O)[C@]3(CO)[C@H]4[C@H](O)C[C@]5(C)[C@@H](C6=CC(=O)OC6)CC[C@]5(O)[C@@H]4CC[C@]3(O)C2)[C@H](O)[C@H](O)[C@H]1O,Potency,astro,316 nM (active) and 89.1 nM (active)
same,Potency,[3],70.1 nM (active) and 55.7 nM (active)
same,max response,[1],0.133% (inactive)
same,outcome,[2],inactive
Cc1sc2c(c1C)C(c1ccc(Cl)cc1)=N[C@@H](CC(=O)OC(C)(C)C)c1nnc(C)n1-2,Potency,[3],inactive
Oc1ccc(Cl)cc1Cc1ccccc1,Potency,astro,35.5 µM (active)
same,max response,[1],0.0184% (inactive) and 1.61% (inactive)
COC[C@H]1OC(=O)c2coc3c2[C@@]1(C)C1=C(C3=O)C2CCC(=O)[C@@]2(C)C[C@H]1OC(C)=O (stereo partly specified),Potency,[3],inactive
O=c1[nH]c2ccccc2n1C1CCN(CCCC(c2ccc(F)cc2)c2ccc(F)cc2)CC1,Potency,astro,17.8 µM (active)
same,outcome,[2],inactive
Nc1ccncc1,Potency,astro,inactive
same,max response,[1],-1.96% (inactive)
same,outcome,[2],inactive
CNCC(O)c1ccc(O)cc1 (stereo unspecified),Potency,astro,inactive
same,max response,[1],-0.194% (inactive)
same,outcome,[2],inactive
C=C(C)[C@H]1Cc2c(ccc3c2O[C@@H]2COc4cc(OC)c(OC)cc4[C@@H]2C3=O)O1,Potency,astro,0.562 µM (active)
same,max response,[1],-14.4% (inactive)
c1ccc2c(c1)OCC(C1=NCCN1)O2 (stereo unspecified),Potency,astro,15.8 µM (active)
same,Potency,[3],inactive
C[C@]12CCC(=O)C(O)=C1CC[C@@H]1[C@@H]2CC[C@]2(C)C(=O)CC[C@@H]12,Potency,astro,inactive
same,max response,[1],2.3% (inactive)
